Hit rate of the full screen: of about 360,000 compounds, about 230 (0.064%) were called active. Only a selection was taken, and actives are over-represented in it overall. Values without a mark were called inactive. No stated cut-off is given here; in the data, active means activity above about 50% (passing the limit was not always enough); inconclusive means no clear call, values can overlap the other calls.

This assay relates to DNA topoisomerase I (Yersinia pestis CO92). Kind of assay: Yersinia pestis topoisomerase I inhibitors, primary screen, biochemical, cleavage product accumulation, plate reader, single point (AID 504884). Conditions: Y. pestis Topo-I cleavage product accumulation, at 10 µM, stronger effect = higher value.
Consider `C[C@H](CO)N1C[C@H](C)[C@@H](CN(C)Cc2ccc(-c3ccccc3)cc2)Oc2ccc(NC(=O)Cn3cnnn3)cc2C1=O`, for which the activity is 22.5%.
Regarding `CCOc1nnc(C)c2c(C)n(-c3cccc(Cl)c3)nc12`, the activity is 0.181%.
Take `CC(C)(CNC(=O)CNC(=O)C1CCCCC1)N1CCOCC1`: the activity is -0.69%.
For the molecule `CC1CCCCC1NC(=O)c1cn(C)c2ccc(S(=O)(=O)N3CCOCC3)cc2c1=O` (centres undefined), the activity is -3.45%.
With `Cc1ccn(CC(=O)NC2CCCN(Cc3ccccc3F)C2)n1` (centres undefined), the activity was -8.15%.
As to `CCc1ccccc1NC(=O)/C(=C/c1ccccc1)c1ccccc1`, the activity is 58.2% (active).
For the molecule `COc1ccc(-n2nc(C(=O)NCC(=O)Nc3cccc(C)n3)c3ccccc3c2=O)cc1`, the activity was 15.2%.
In the case of `CCN(C(=O)COc1ccc(C(=O)c2ccccc2)cc1)c1ccccc1`, the activity was 51.2% (active).
For `Cc1ccc(S(=O)(=O)NCC(=O)NNC(=O)c2ccc(Br)cc2)cc1C`, the activity is 9.73%.
As to `O=C(CC1C(=O)NCCN1C(=O)c1ccc([N+](=O)[O-])cc1)Nc1cccc(Cl)c1` (centres undefined), the activity is -5.36%.
Take `CN1C(C)(C)CC(NC(=O)CCC(=O)NC2CC(C)(C)N(C)C(C)(C)C2)CC1(C)C`: the activity was -3.64%.
The figure for `Cc1ccc(N2C(=O)CC(NCc3ccc4c(c3)OCO4)C2=O)cc1Cl` (centres undefined) is 4.73%.
Consider `CN(C(=O)COC(=O)CCCc1c[nH]c2ccccc12)c1c(N)n(Cc2ccccc2)c(=O)[nH]c1=O`, for which the activity is 15%.
Next, `CC(NC(=O)c1ccccc1C(=O)O)c1ccc(-n2ccnc2)cc1` (centres undefined): -18%; `CCCC(C)C(=O)OCC(=O)Nc1c(Br)cc(C)cc1Br` (centres undefined): 0.888%.
For `CN(C)c1ccc(CNC2C3CC4CC(C3)CC2C4)cc1` (centres undefined), the activity was -0.886%.
On to `C[C@H]1CCC(=O)N([C@H](CSc2ccccc2)Cc2ccccc2)CC1`, for which the activity was 59.9% (active).
For the molecule `Cc1cccc(OC(=O)c2sc3ncn(C)c(=O)c3c2C)c1`, the activity was -1.35%.
For `CCn1ncc(C2=NOC(C(=O)Nc3ccccc3C(=O)OC)C2)c1C` (centres undefined), the activity was 16.1%.
Regarding `CC(C(=O)NC1CCCCC1)N1C(=O)c2cccc3cccc1c23` (centres undefined), the activity is 10.7%.
Take `COC(=O)CN1C(=O)[C@H]2[C@@H](C3CC3)N3C(=O)CN(Cc4ccc(-c5ccccc5)cc4)C(=O)[C@@]3(Cc3ccccc3)[C@H]2C1=O`: the activity is 35.2%.
For the molecule `Cc1cc(C)c(C(N)=O)c(Cl)n1`, the activity was 0.37%.
Regarding `CC(C)[C@H](NC(=O)OCc1ccccc1)C(=O)OCc1ccccc1`, the activity is 58.9% (active).
`O=C1NNC(c2ccccc2)=N/C1=C\c1ccc(Cl)cc1`: the activity was -4.41%.
Turning to `O=C(NCc1ccccc1)C(c1ccccc1)N(C(=O)c1csnn1)c1ccc(F)cc1` (centres undefined), the activity is 26.7%.
Turning to `CC(=O)c1cccc(OCC(=O)OCC(=O)Nc2cc(S(=O)(=O)N3CCCCC3)ccc2C)c1`, the activity is 29.7%.
Turning to `CCOC(=O)c1[nH]cnc1C(=O)NC1CCCCC1`, the activity was -3.43%.
For the molecule `Cc1cc(N2CCN(c3ccc(F)cc3)CC2)n2ncnc2n1`, the activity was 1.33%.
As for `COc1ccc(N(Cc2cc3ccc(C)cc3[nH]c2=O)S(=O)(=O)c2ccccc2)cc1`, the activity is 29.4%.
Turning to `CC(C)(C)N(Cc1ccccc1)C(=O)COC(=O)CCc1c[nH]c2ccccc12`, the activity is 1.59%.
For `COC(=O)[C@@H]1C[C@@]2(O)[C@H](O)[C@H](O)[C@H](O)C[C@H]2N1Cc1ccc(C(C)(C)C)cc1`, the activity is 1.65%.
As for `CC1CC(C)(C)n2c(O)c(N=NC(N)=S)c3cccc1c32` (centres undefined), the activity was -5.67%.
`CN(C(=O)CSc1nnc(C2CC2)n1C)C1CCCc2ccccc21` (centres undefined): the activity was 9.61%.
Next, `COc1ccc(CN2CCNC(=O)C2CC(=O)NCc2cn[nH]c2-c2ccccc2)c(F)c1` (centres undefined): 14.5%; `O=[N+]([O-])c1ccc(S(=O)(=O)Nc2cccc(-c3ccc(N4CCCC4)nn3)c2)cc1`: 21.6%; `CCCC(C)C(=O)NCc1ccncc1` (centres undefined): 3.84%.
As for `O=C(O)c1cc(S(=O)(=O)NC2CCCc3ccccc32)ccc1O` (centres undefined), the activity is -3.28%.
For `CN(C)/C=C(/C(=O)c1ccccc1Cl)S(C)(=O)=O`, the activity is 3.93%.
`CN(C)C(=O)CCc1ccc2c3c([nH]c2c1)[C@]1(C)[C@@H](C(=O)N2CCOCC2)C[C@H](CC(=O)NCCc2ccccn2)C(=O)N1CC3`: the activity was 4.43%.
Next, `C=C1CCN([C@@H](Cc2ccccc2)C(=O)N2CCOCC2)S(=O)(=O)c2ccccc21`: 11.9%; `Cc1ccc(S(=O)(=O)N2CCC(Oc3ccc(-n4cnnn4)cc3)CC2)cc1`: 9.39%.
For the molecule `CC1CCCC(C)N1/N=C/c1ccccc1OC(F)F` (centres undefined), the activity is -8.42%.
On to `Cc1cccn2c(CN(C)C3CCCc4ccccc43)c(C(=O)N3CCOCC3)nc12` (centres undefined), for which the activity was 42.2%.
The figure for `CC1CC(C)CN(c2ccc(S(=O)(=O)N3CCOCC3)cc2)C1` (centres undefined) is 31.2%.
As for `Cc1cc(C)c(C2C3=C(Nc4c2c(C)nn4-c2ccccn2)c2ccccc2C3=O)c(C)c1` (centres undefined), the activity is 0.572%.
For the molecule `Nc1nc(SCC(=O)NN(c2ccccc2)c2ccccc2)n[nH]1`, the activity was -4.71%.
With `CC(C)CN(C(=O)Cn1c(=O)cnc2ccccc21)C1CCS(=O)(=O)C1` (centres undefined), the activity was 1.02%.
Next, `O=C(Cc1ccccc1F)NC1CCSc2ccccc21` (centres undefined): 5.76%.
Next, `CC(=O)c1ccc(NC(=O)C2CCCN2S(=O)(=O)c2cccs2)cc1` (centres undefined): -1.65%.
In the case of `Cc1ccc(-n2ncc3c(Nc4cccc(C(=O)O)c4)ncnc32)cc1`, the activity was -7.17%.
Regarding `Cc1ccccc1N1CC(C(=O)Nc2ccc(S(=O)(=O)N3CCCC3)cc2)CC1=O` (centres undefined), the activity was 10.6%.
Turning to `Cc1ccc(S(=O)(=O)NCC(=O)N2CCOCCOCCOCCOCC2)cc1`, the activity is 5.8%.
Consider `CCOc1ccc(S(=O)(=O)N2CCC(c3ccccc3)CC2)cc1C(=O)O`, for which the activity is -7.32%.
On to `CCN(CC)S(=O)(=O)c1ccc(OC(C)C)c(N)c1`, for which the activity is 9.36%.
Regarding `C[N+]1(CCNC(=O)/C=N/O)CCCCC1`, the activity was 3.78%.
For the molecule `COC(=O)[C@H](C)[C@H]1C[C@]1(C)[C@H](NC(=O)OCc1ccccc1)c1ccccc1`, the activity is 16.4%.
Regarding `CC1CCc2sc(C(=O)NCC(c3ccco3)N3CCCCC3)cc2C1` (centres undefined), the activity is -2.82%.
As to `Cc1ccc2c(c1)C(c1ccccc1)N(C(=O)c1ccc(S(=O)(=O)N3CCOCC3)cc1)CC(=O)N2` (centres undefined), the activity is 3.57%.
`CCN(CC)S(=O)(=O)c1ccc(N2CCOCC2)c(NC(=O)C(C)Oc2ccc(F)cc2)c1` (centres undefined): the activity was 18%.

(Values after PubChem BioAssay AID504884 (Broad Institute, 2011).)
